Hit rate of the full screen: of about 5,500 compounds, about 2,000 (36%) were called active. Another 18% or so got no clear call; they are omitted. Cut-off read from the data, not from the text of the source: active = normalized growth mostly below about 0.91 (no sharp cut-off); inconclusive = no clear call, values can overlap the other calls; inactive = mostly above about 0.92. Some of the results follow.
Experiment: chemical genetic growth profiling, strain panel (AID 1159580);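 note: tested at 20 µM; growth read once vehicle control cultures reached saturation at 30 °C; 1 = growth at the plate median or of vehicle wells; lower values mean less growth of the strain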
Conditions: growth OD
[1] = S. cerevisiae deletion strains, locus YDL101C, strain DUN1, hits give low values
[2] = S. cerevisiae deletion strains, locus YHR030C, strain SLT2, hits give low values

Measured: normalized growth

O=C(Oc1cc(Cl)c(Cl)cc1Cl)C1c2ccccc2Oc2ccccc21
inactive: S. cerevisiae deletion strains, locus YAR019C, strain CDC15, hits give low values 0.953 | S. cerevisiae deletion strains, locus YBL105C, strain PKC1, hits give low values 0.943 | S. cerevisiae deletion strains, locus YBR135W, strain CKS1, hits give low values 0.944 | S. cerevisiae deletion strains, locus YBR136W, strain MEC1, hits give low values 0.937 | S. cerevisiae deletion strains, locus YBR160W, strain CDC28, hits give low values 0.94 | S. cerevisiae deletion strains, locus YDL017W, strain CDC7, hits give low values 0.937 | S. cerevisiae deletion strains, locus YDL028C, strain MPS1, hits give low values 0.943 | [1] 0.945 | S. cerevisiae deletion strains, locus YDL108W, strain KIN28, hits give low values 0.941 | S. cerevisiae deletion strains, locus YDL132W, strain cdc53, hits give low values 0.934 | S. cerevisiae deletion strains, locus YDL214C, strain PRR2, hits give low values 0.95 | S. cerevisiae deletion strains, locus YDR052C, strain DBF4, hits give low values 0.96 | S. cerevisiae deletion strains, locus YDR054C, strain cdc34, hits give low values 0.927 | S. cerevisiae deletion strains, locus YDR226W, strain ADK1, hits give low values 0.963 | S. cerevisiae deletion strains, locus YDR477W, strain SNF1, hits give low values 0.912 | S. cerevisiae deletion strains, locus YER123W, strain YCK3, hits give low values 0.961 | S. cerevisiae deletion strains, locus YER133W, strain GLC7, hits give low values 0.982 | S. cerevisiae deletion strains, locus YFL009W, strain cdc4, hits give low values 0.933 | S. cerevisiae deletion strains, locus YFL029C, strain CAK1, hits give low values 0.95 | S. cerevisiae deletion strains, locus YFR003C, strain YPI1, hits give low values 0.941 | S. cerevisiae deletion strains, locus YFR019W, strain FAB1, hits give low values 0.996 | S. cerevisiae deletion strains, locus YFR028C, strain CDC14, hits give low values 0.949 | S. cerevisiae deletion strains, locus YGR040W, strain KSS1, hits give low values 0.907 | S. cerevisiae deletion strains, locus YGR052W, strain FMP48, hits give low values 0.924 | S. cerevisiae deletion strains, locus YGR092W, strain DBF2, hits give low values 0.655 | S. cerevisiae deletion strains, locus YHR079C, strain IRE1, hits give low values 0.829 | S. cerevisiae deletion strains, locus YHR082C, strain KSP1, hits give low values 0.976 | S. cerevisiae deletion strains, locus YHR205W, strain SCH9, hits give low values 0.924 | S. cerevisiae deletion strains, locus YIL147C, strain SLN1, hits give low values 0.936 | S. cerevisiae deletion strains, locus YJL095W, strain BCK1, hits give low values 0.862 | S. cerevisiae deletion strains, locus YJL128C, strain PBS2, hits give low values 0.887 | S. cerevisiae deletion strains, locus YJL157C, strain FAR1, hits give low values 0.979 | S. cerevisiae deletion strains, locus YJR016C, strain ILV3, hits give low values 0.945 | S. cerevisiae deletion strains, locus YJR066W, strain TOR1 (second series), hits give low values 0.865 | S. cerevisiae deletion strains, locus YJR066W, strain TOR1, hits give low values 0.93 | S. cerevisiae deletion strains, locus YKL048C, strain ELM1, hits give low values 0.883 | S. cerevisiae deletion strains, locus YKL067W, strain YNK1, hits give low values 0.951 | S. cerevisiae deletion strains, locus YKL101W, strain HSL1, hits give low values 0.9 | S. cerevisiae deletion strains, locus YKL193C, strain SDS22, hits give low values 0.958 | S. cerevisiae deletion strains, locus YKL203C, strain TOR2, hits give low values 0.958 | S. cerevisiae deletion strains, locus YLR133W, strain CKI1, hits give low values 0.981 | S. cerevisiae deletion strains, locus YLR403W, strain SFP1, hits give low values 0.957 | S. cerevisiae deletion strains, locus YML070W, strain DAK1, hits give low values 0.962 | S. cerevisiae deletion strains, locus YMR001C, strain CDC5, hits give low values 0.951 | S. cerevisiae deletion strains, locus YMR205C, strain PFK2 (second series), hits give low values 0.971 | S. cerevisiae deletion strains, locus YMR277W, strain FCP1, hits give low values 0.96 | S. cerevisiae deletion strains, locus YNL006W, strain LST8, hits give low values 0.945 | S. cerevisiae deletion strains, locus YNL020C, strain ARK1, hits give low values 0.986 | S. cerevisiae deletion strains, locus YNL161W, strain CBK1, hits give low values 0.94 | S. cerevisiae deletion strains, locus YNL183C, strain NPR1, hits give low values 0.884 | S. cerevisiae deletion strains, locus YNL207W, strain RIO2, hits give low values 0.925 | S. cerevisiae deletion strains, locus YNL222W, strain SSU72, hits give low values 0.942 | S. cerevisiae deletion strains, locus YNL307C, strain MCK1 (second series), hits give low values 0.9 | S. cerevisiae deletion strains, locus YOL078W, strain AVO1, hits give low values 0.959 | S. cerevisiae deletion strains, locus YOL136C, strain PFK27, hits give low values 0.976 | S. cerevisiae deletion strains, locus YOR061W, strain CKA2, hits give low values 0.995 | S. cerevisiae deletion strains, locus YOR119C, strain RIO1, hits give low values 0.988 | S. cerevisiae deletion strains, locus YOR231W, strain MKK1, hits give low values 0.856 | S. cerevisiae deletion strains, locus YOR329C, strain SCD5, hits give low values 0.943 | S. cerevisiae deletion strains, locus YPL031C, strain PHO85, hits give low values 0.903 | S. cerevisiae deletion strains, locus YPL153C, strain RAD53, hits give low values 0.904 | S. cerevisiae deletion strains, locus YPL204W, strain HRR25, hits give low values 0.867 | S. cerevisiae deletion strains, locus YPL209C, strain IPL1, hits give low values 0.938 | S. cerevisiae deletion strains, locus YPR025C, strain CCL1, hits give low values 0.939 | S. cerevisiae deletion strains, locus YPR106W, strain ISR1, hits give low values 0.931 | S. cerevisiae deletion strains, locus YPR111W, strain DBF20, hits give low values 0.901 | S. cerevisiae deletion strains, strain NNK1, hits give low values 0.927 | S. cerevisiae deletion strains, strain TSCII, hits give low values 0.944
active: [2] 0.75 | S. cerevisiae deletion strains, locus YLR113W, strain HOG1, hits give low values 0.758 | S. cerevisiae deletion strains, locus YPL256C, strain CLN2, hits give low values 0.821

O=C(O)C1c2ccccc2Oc2ccccc21
inactive: S. cerevisiae deletion strains, locus YAL013W, strain DEP1, hits give low values 0.999 | S. cerevisiae deletion strains, locus YBR229C, strain ROT2, hits give low values 0.993 | S. cerevisiae deletion strains, locus YCL061C, strain MRC1, hits give low values 0.99 | [1] 1 | S. cerevisiae deletion strains, locus YDL134C, strain PPH21, hits give low values 1 | S. cerevisiae deletion strains, locus YDR150W, strain NUM1, hits give low values 0.962 | S. cerevisiae deletion strains, locus YEL061C, strain CIN8, hits give low values 0.996 | S. cerevisiae deletion strains, locus YGR078C, strain PAC10, hits give low values 0.984 | [2] 0.987 | S. cerevisiae deletion strains, locus YHR087W, strain rtc3, hits give low values 0.971 | S. cerevisiae deletion strains, locus YJL187C, strain SWE1, hits give low values 0.992 | S. cerevisiae deletion strains, locus YJR043C, strain POL32, hits give low values 1 | S. cerevisiae deletion strains, locus YJR075W, strain HOC1, hits give low values 0.975 | S. cerevisiae deletion strains, locus YLR039C, strain RIC1, hits give low values 0.984 | S. cerevisiae deletion strains, locus YLR058C, strain SHM2 (second series), hits give low values 0.998 | S. cerevisiae deletion strains, locus YLR085C, strain ARP6, hits give low values 0.969 | S. cerevisiae deletion strains, locus YLR262C, strain YPT6, hits give low values 1 | S. cerevisiae deletion strains, locus YML094W, strain GIM5, hits give low values 1.03 | S. cerevisiae deletion strains, locus YMR219W, strain ESC1, hits give low values 0.989 | S. cerevisiae deletion strains, locus YMR263W, strain SAP30, hits give low values 1.01 | S. cerevisiae deletion strains, locus YNL128W, strain TEP1, hits give low values 1.01 | S. cerevisiae deletion strains, locus YNL153C, strain GIM3, hits give low values 0.983 | S. cerevisiae deletion strains, locus YNL298W, strain CLA4 (second series), hits give low values 0.993 | S. cerevisiae deletion strains, locus YNL322C, strain KRE1, hits give low values 0.976 | S. cerevisiae deletion strains, locus YNR030W, strain Alg12, hits give low values 1.01 | S. cerevisiae deletion strains, locus YPL055C, strain LGE1, hits give low values 0.964 | S. cerevisiae deletion strains, locus YPL241C, strain CIN2, hits give low values 0.971 | S. cerevisiae deletion strains, locus YPR135W, strain CTF4, hits give low values 1.03 | S. cerevisiae strains, strain wild type, hits give low values 1.01
